# Screening results from PubChem BioAssay.
# KinaseGlo FLuc – counter-screen: inhibitors of Kinase-Glo firefly luciferase. Q27757. Kinase-Glo luciferase, ATP luminescence, 8 min. Potency, µM (doses to about 38.3 µM), for inactives: at the top dose activity change, negative = inhibition, most hits filed as inhibitors. actives 0.28% (n = 200,000); note: % is set by controls: 0 for no effect and ±100 for the full control effect; nearly all actives have a fitted effect of over 60% in size
#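 Recombinant Kinase-Glo luciferase, 10 uM ATP (linear range), luciferin; imidazole pH 7.2 / KCl / MgCl2 / Tween / BSA buffer; 8 min RT; luminescence.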
# NPC1 promoter act – NPC1 promoter activation. Potency, µM (top dose mostly 9.22 µM), for the others: top-dose activation, most hits filed as activators. actives 2.4% (n = 320,000). Huh7 NPC1 promoter luciferase reporter, 24 h; note: % of control where 0% means no effect; nearly all actives have a fitted effect of over 60% in size
#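 Luminescence read-out of NPC1 promoter-driven luciferase in stably transfected Huh7 cells; compounds delivered in DMSO and left 24 h at 37C, 5% CO2, qHTS titration format.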
# ELG1 genotoxic – inducers of genotoxicity in HEK293T ELG1-luciferase cells | HEK293T ELG1-luciferase reporter, luminescence, 16 h | AID 504466 | actives 1.3% (n = 330,000) | Potency, µM (highest dose often 46 µM), without a hit: at the top dose activity change, positive = activation, actives largely listed as activators; note: % of control where 0% means no effect; nearly all actives have a fitted effect of over 60% in size
#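 Screening used a luciferase reporter fused to human ELG1 in HEK293T cells. Luminescence was read on a CCD plate imager after 16 hr exposure and 30 min ONE-Glo incubation.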
# Rab9 prom act – Rab9 promoter activation. Potency, µM (doses to about 9.22 µM), without a hit: at the top dose activation, negative = inhibition, actives largely listed as activators. Huh7 Rab9 promoter-luciferase reporter, luminescence, 24 h. actives 2.8% (n = 320,000). AID 485297; note: % of control where 0% means no effect; nearly all actives have a fitted effect of over 60% in size
#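 Cell-based reporter: Huh7 stable for Rab9 promoter-driven luciferase, plated in reduced-serum medium with 10% FBS at 1500 cells/well, compound-treated 24 h at 37 °C, luminescence read after 10 min reagent.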
# FLuc modulator – inhibits or activates purified firefly luciferase, miR-21 counter-screen; purified FLuc, Km substrates, luminescence inhibition; Potency, µM (highest dose often 57.5 µM), for the others: at the highest dose activity change, negative = inhibition, hits mostly inhibitors; P08659; AID 588342; actives 6.9% (n = 360,000);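 note: plate controls were vehicle for no effect and reference inhibitor for full effect; nearly all actives have a fitted effect of over 55% in size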
# Target sequence (P08659 whole entry, looked up): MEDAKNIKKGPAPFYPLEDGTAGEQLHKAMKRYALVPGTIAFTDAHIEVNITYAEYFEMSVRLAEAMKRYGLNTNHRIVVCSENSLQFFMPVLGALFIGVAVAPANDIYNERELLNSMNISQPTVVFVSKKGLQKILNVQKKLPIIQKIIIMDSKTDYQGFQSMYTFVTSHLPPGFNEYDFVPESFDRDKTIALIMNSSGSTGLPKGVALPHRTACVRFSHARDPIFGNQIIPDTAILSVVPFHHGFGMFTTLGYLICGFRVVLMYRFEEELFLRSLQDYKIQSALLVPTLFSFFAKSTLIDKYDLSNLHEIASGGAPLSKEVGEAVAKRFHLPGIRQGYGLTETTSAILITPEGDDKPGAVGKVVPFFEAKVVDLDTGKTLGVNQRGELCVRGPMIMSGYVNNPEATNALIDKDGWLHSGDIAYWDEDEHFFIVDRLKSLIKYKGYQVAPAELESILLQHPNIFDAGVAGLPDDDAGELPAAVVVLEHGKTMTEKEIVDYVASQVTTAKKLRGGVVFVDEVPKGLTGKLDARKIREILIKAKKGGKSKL
#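 Biochemical qHTS of compounds, final roughly 60 µM downward over six points, against 10 nM purified firefly luciferase using Km concentrations of substrates (10 uM D-luciferin, 10 uM ATP) in Tris acetate pH 7.5 buffer; luminescence output.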
# SMN2 splice up – SMN2 splice variant enhancement. HEK293 SMN2-luciferase splicing reporter, luminescence, 30-36 h. Potency, µM (highest dose often 46.1 µM), without a hit: at the top dose activity change, positive = activation, most hits filed as activators. actives 2.8% (n = 210,000); note: % of control where 0% means no effect; nearly all actives have a fitted effect of over 55% in size
#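 HEK293 cells carry an SMN2 minigene-luciferase reporter in which exon 7 inclusion puts luciferase in frame. Cells were seeded at 2000 cells/well, attached for 10-12 hours, then exposed to compounds for 30-36 hours at 37C before ONE-Glo luminescence.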
# Numbers without * were called inactive; ? = inconclusive; . = no result shown; [ ] = dose if it differs, or a comment. Only some compounds are listed: those with a hit (about 7.5% of all), similar ones and a draw of the others. Calls come from the whole dose curve; as a rule, active = well fitted curve in the direction sought with a large enough effect; inconclusive = small, poorly fitted or top-dose-only effect, or another doubt; inactive = no such curve, though single readings can be large; an effect the other way counts as inactive or inconclusive. Potency is the fitted concentration of half-maximal effect.
SMILES,KinaseGlo FLuc,NPC1 promoter act,ELG1 genotoxic,Rab9 prom act,FLuc modulator,SMN2 splice up
O=C(O)CCCN1C(=O)/C(=C\C(Cl)=C\c2ccccc2)SC1=S,.,-38%,-9%,-48%,9.5µM*,.
CC(=O)Nc1cccc(-c2nc3ccc(NC(C)=O)cc3s2)c1,2%,3.2µM*,?,0.89µM*,3µM*,13µM*
Cc1c(C(=O)Nc2cccc(C(F)(F)F)c2)oc2ccc(S(=O)(=O)N3CCOCC3)cc12,1%,-12%,-11%,-15%,1%,-27%
O=C(Nc1cccc(C(F)(F)F)c1)C1CCCN(c2ncccn2)C1 (configuration not stated),-1%,-5%,-5%,0%,1%,-25%
COC(=O)c1cnc(SCc2ccc(Cl)cc2)n1C,-1%,21%,10%,?,?,.
Cc1ccccc1C(=O)N/N=C/c1cccc2ccccc12,.,15%,16%,-4%[1.84 µM],5.4µM*,.
CCOC(=O)c1cnc2c(-c3ccc(Cl)cc3)cnn2c1C,0%,1.8µM*,2.6µM*,0.89µM*,0.6µM*,11µM*
COc1ccc(-c2coc3cc(O)cc(O)c3c2=O)cc1OC,.,22%,?,24%,?,.
C=CCNc1ncnc2c1[nH]c1ccc(C)cc12,-2%,?,9.2µM*,2.5µM*,4.3µM*,2.8µM*
Nc1nc(CSc2nc3ccccc3[nH]2)cs1,0%,?,12%,?,?,19%
O=c1cnc2cnc(Oc3ccccc3)nc2n1Cc1ccc(F)cc1,0%,.,.,.,.,-12%
O=C(COC(=O)C1CCC1)Nc1ccc(OC(F)F)cc1,-5%,-2%,-2%,0%,?,17%
CSc1ccc(CNC(=O)CCn2ccc3cc(S(=O)(=O)N4CCC(C)CC4)ccc32)cc1,.,.,.,.,-4%,.
Cc1ccc(NC(=O)c2ccc(CNc3c(N4CCOCC4)c(=O)c3=O)cc2)cc1,-1%,1%,1%,3%,15µM*,-14%
CC(C)Oc1cccc(-c2cc(C(=O)NN3CCOCC3)c3ccccc3n2)c1,.,-1%,-1%,-2%[1.84 µM],13µM*,.
O=C(Nc1cccc2ccccc12)c1ccc([N+](=O)[O-])o1,.,-13%,-10%,-8%,2%,.
Cc1ccc2nc(-c3c[nH]c4ccccc34)c(Nc3ccccc3C)n2c1,.,.,.,.,-1%,?
CCn1c(Cn2nnc(-c3ccccc3)n2)nnc1SCC(=O)Nc1ccc(C(C)=O)cc1,-8%,?,14%,24%,19µM*,14%
Cc1cc(/C=N/NC(=O)c2cccs2)c(C)n1-c1ccccc1,-3%,0.63µM*,?,0.79µM*,0.085µM*,?
COc1ccc(NC(=O)c2cccs2)cc1O,?,?,?,?,15µM*,?
Cn1nc(C(=O)NCCOc2ccccc2)c2ccccc2c1=O,-2%,1%,0%,-2%,-3%,-17%
COc1ccc(C(=O)Nc2ccccc2C(=O)Nc2ccccn2)cc1,.,?,15%,?,6µM*,.
CCS(=O)(=O)Nc1ccc(-c2cn3c(C)csc3n2)cc1,.,.,.,.,19µM*,.
O=C(Nc1nc2ccc(S(=O)(=O)N3CCCCC3)cc2s1)c1cccnc1,-3%,4%,-1%,-4%,?,-7%
O=C(N/N=C\c1cccnc1)c1ccc(Cl)cc1Cl,.,0%,1%,2%,?,.
SMILES,KinaseGlo FLuc,NPC1 promoter act,ELG1 genotoxic,Rab9 prom act,FLuc modulator,SMN2 splice up
CCCCOc1ccc2c(c1)C(=O)c1cc(O)ccc1-2,0%,?,?,3.2µM*,27µM*,.
C[C@H](NC(=O)c1ccccc1)C(=O)Nc1nc(-c2ccccn2)cs1,0%,4%,-9%,-3%,-8%,-55%
CC(=O)Nc1ccc(NC(=O)CSc2ccc([N+](=O)[O-])cn2)cc1,.,-3%,2%,0%,2%,.
CCN(C[C@H]1N[C@@](C)(C(=O)OC)[C@H]2C(=O)N(Cc3ccccc3)C(=O)[C@@H]12)C(=O)c1ccc(C)cc1,.,.,-4%,.,.,.
CCOC(=O)COc1ccc(F)cc1C(=O)c1ccn2nc(-c3ccc(Cl)cc3)cc2n1,.,.,.,.,-2%,-5%
Cc1ccc(Nc2nc(Cl)nc(NC(C)(C)C)n2)cc1,.,?,?,21%,12µM*,.
CC(C)(C)NC(=O)CSc1ncccc1-c1nc2ccccc2[nH]1,.,3%,8%,-1%,24µM*,.
CCOc1ccccc1NC(=O)c1cnn2c(C(F)F)cc(-c3ccccc3)nc12,.,.,.,.,5%,3%
CCOc1cc(C(=O)NCCc2csc3nc(-c4ccccc4F)nn23)cc(OCC)c1OCC,.,.,.,.,-13%,.
COc1cc(OC)c(NC(=O)c2ccccc2F)cc1Cl,-1%,6%,3%,14%,?,13%
COC(=O)C1=C(c2ccccc2)c2ccccc2S(=O)(=O)N1CC(=O)Nc1cccc(C(C)=O)c1,.,.,.,.,-17%,-1%
COc1cccc(CC(=O)N2CCC(n3nccc3NC(=O)C3CC3)CC2)c1,.,9%,14%,4%,-2%,.
O=C(/C=C/c1cccs1)c1ccc(NC(=O)c2ccccc2F)cc1,-1%,12%,22%,20%,3µM*,4%
CC(C)(C)NC(=O)/C=C/c1ccc(C(F)(F)F)cc1,2%,-4%,5%,-7%,27µM*,-28%
COc1ccc(C(=O)NCC2(N3CCN(C)CC3)CCCCC2)cc1,.,.,.,.,3%,.
CCc1ccc(C(=O)c2cn(CC(=O)NCc3ccc(C)cc3)c3nc(C)ccc3c2=O)cc1,.,.,.,.,-6%,.
C1CNCCNCCCNCCNC1,-3%,1%,2%,1%,4%,-44%
COc1cccc(NC(=O)CSc2ncc(S(=O)(=O)c3ccccc3)c(=O)[nH]2)c1,.,-1%,-1%,-6%,-3%,.
CC(C(=O)Nc1ccc(C(=O)O)cc1)N1C(=O)c2ccccc2C1=O (configuration not stated),1%,3%,0%,-2%,0%,3%
CCOC(=O)c1ccc(CN(Cc2ccc(F)cc2)S(=O)(=O)c2ccc(F)c(C(=O)Nc3cc(Cl)ccc3OC)c2)cc1,.,.,.,.,3%,.
CC1CCc2c(sc(NC(=O)c3ccc(N4C(=O)CCC4=O)cc3)c2C(N)=O)C1 (configuration not stated),.,-4%,0%,2%,9.5µM*,.
COc1ccc(C(=O)Nc2ccc(S(=O)(=O)N3CCOCC3)cc2)cc1OC,2%,0%,0%,-6%,2%,13%
O=C1NC(=S)N/C1=C\c1ccc(N2CCOCC2)cc1,-7%,29%,?,23%,21µM*,18%
O=C(NC(Cc1c[nH]c2ccccc12)C(=O)N/N=C/c1cccnc1)c1cccs1 (configuration not stated),-1%,2%,-7%,9%,0%,25µM*
CC(C)Oc1ccc(/C=N/NC(N)=S)cc1,-1%,?,17%,?,15µM*,?
